The text below walks through data of PubChem BioAssay AID1851 (National Center for Advancing Translational Sciences (NCATS), 2009).

The structures appear in SMILES notation. About 5,800 (36%) of roughly 16,000 compounds were called active. Another 23% or so got no clear call; they are omitted. Some of the results follow. Values without a mark were called inactive. Calls follow the shape of the dose curve; as a rule, active = well fitted curve in the direction sought with a large enough effect; inconclusive = small, poorly fitted or top-dose-only effect, or effect the other way; inactive = no such curve, though single readings can be large or run the other way.
% is scaled to controls: 0 for no effect and ±100 for the full control effect.

The target of the assay is Cytochrome P450 2C19 (Homo sapiens) (UniProt P33261). As to the kind of experiment: Cytochrome panel assay with activity outcomes. The conditions noted are these: recombinant CYP, pro-luciferin dealkylation, luminescence, p450-cyp2c19; series mostly up to 57.1 µM. As for the experimental part: The P450 gene superfamily is involved in the metabolism and clearance of xenobiotics. This assay used various human CYP P450 isozymes to measure the dealkylation of various pro-luciferin substrates to luciferin. The luciferin is then measured by luminescence after the addition of a luciferase detection reagent. Pro-luciferin substrate concentration in the assay was equal to its KM for its CYP P450 isozyme. Inhibitors and some substrates limit the production of luciferin, and decrease measured luminescence.
Chain of Cytochrome P450 2C19 (Homo sapiens) (P33261 whole entry, looked up): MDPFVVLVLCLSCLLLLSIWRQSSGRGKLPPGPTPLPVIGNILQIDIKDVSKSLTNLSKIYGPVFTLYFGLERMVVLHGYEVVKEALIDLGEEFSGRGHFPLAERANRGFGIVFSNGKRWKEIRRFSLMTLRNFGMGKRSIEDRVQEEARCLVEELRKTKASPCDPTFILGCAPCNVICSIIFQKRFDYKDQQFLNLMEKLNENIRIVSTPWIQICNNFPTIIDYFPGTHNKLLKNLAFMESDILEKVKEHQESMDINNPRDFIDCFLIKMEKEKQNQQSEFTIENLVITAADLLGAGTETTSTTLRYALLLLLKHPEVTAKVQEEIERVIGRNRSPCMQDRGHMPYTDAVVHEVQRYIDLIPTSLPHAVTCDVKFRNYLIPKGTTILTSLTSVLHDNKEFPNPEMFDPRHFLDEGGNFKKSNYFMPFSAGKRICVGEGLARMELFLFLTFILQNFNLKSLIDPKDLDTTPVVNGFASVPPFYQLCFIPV
NCGC Assay Protocol Summary:
1, Reagent, 2 uL, Isozyme and Pro-Luciferin
2, Library compounds, 23 nl, 40 uM to 0.24 nM dilution series
3, Controls, 23 nl, Isozyme specific inhibitor
4, Reagent, 2 uL, NADPH regeneration solution
5, Incubation time, 60 min, Isozyme specific temperature
6, Reagent, 4ul, Detection reagent
7, Incubation time, 20 min, Isozyme specific temperature
8, Detection, 1 sec, ViewLux luminescent read
The luciferase-based P450-GloTM Screening Systems were obtained from Promega (Madison, WI) for CYP 1A2 (V9770), CYP 2C9 (V9790), CYP2 C19 (V9880), CYP 2D6 (V9890), and CYP 3A4 Luciferin-PPXE (V9910) and were adapted for 1,536-well microplates and an automated protocol. The control compounds furafylline for 1A2 (F124), sulfaphenazole for CYP 2C9 (S0758), ketoconazole for CYP 2C19 (K1003), quinidine for 2D6 (Q3625), and ketoconazole for 3A4 (K1003) were purchased from Sigma Aldrich (St. Louis, MO). Recombinant P450 enzymes were obtained from baculovirus constructs expressed in insect cells (BD/Gentest).
Medium-binding white solid Kalypsys plates used. Mixtures kept on ice. 1A2: 10 nM 1A2, 100 uM Luc-ME, 100 mM KPO4; 2C9: 10 nM 2C9, 100 uM Luc-H, 25 mM KPO4; 2C19: 5 nM 2C19, 10 uM Luc-H EGE, 50 mM KPO4; 2D6: 5 nM 2D6, 30 uM Luc-ME EGE, 100 mM KPO4; 3A4: 10 nM, 25 uM Luc-PPXE. All amounts are reflected in their final concentration, working concentration is 2x.
NADPH regeneration solution: 1.3 mM NADP+, 3.3 mM glucose-6-phosphate, 3.3 mM MgCl2, 0.4 U/mL glucose-6-phosphate dehydrogenase for all isozymes, 200 mM KPO4 for 3A4. Mixture prepared at RT but kept on ice during automated run.
RT incubation in auxilliary plate hotel for 1A2, 2D6, and 3A4; 37C for 2C9 and 2C19.
Keywords: P450, CYP1A2, CYP2C19, CYP2C9, CYP2D6, CYP3A4, Luciferase, MLSMR, MLSCN, NIH Roadmap, qHTS, NCGC
As to `C=CCOc1ccccc1OC[C@H](O)CNC(C)C`, the AC50 entry was “inactive”. As for `COc1cccc(Cn2c(=O)c(-c3ccccc3)nc3cnc(N4CCN(C)CC4)nc32)c1`, the AC50 entry was “inactive”. For `O=C(NCCNC[C@@H](O)COc1ccc(O)cc1)N1CCOCC1`, the AC50 result is “inactive”.

Take `C=CCn1c(SCc2ccc3c(c2)OCO3)nc2scc(-c3ccco3)c2c1=O`: the AC50 was 1.41 µM (active).

Take `Clc1ccc2c(c1)N=C(N1CCNCC1)c1ccccc1N2`: the AC50 entry was “inactive”. For the compound `COc1ccc(C)cc1NC(=O)c1cc2cc3ccc(C)cc3nc2o1`, the AC50 result was “inactive”. For the compound `CC(=O)N1CCN(C(=O)CC2OC(=O)c3ccccc32)CC1` (centres undefined), the AC50 is 1.78 µM (active). Turning to `CCOc1ccccc1OCCOc1ccc(F)cc1`, the concentration at half-maximal activity (AC50) is 4.47 µM (active). On to `COc1ccccc1CN1C(=O)c2ccncc2C1=O`, for which the AC50 is 14.1 µM (active). As to `O=C(CSc1nc2ccccc2c(=O)n1CCCC(=O)N1CCCC1)NCc1ccco1`, the AC50 was 4.47 µM (active).

Turning to `CON(c1nc(N(C)C)nc(N(C)C)n1)S(=O)(=O)c1ccccc1Cl`, the AC50 was 4.47 µM (active). Same read-out and setting: the result for `COc1ccc(C(=O)NC(=S)NC(C)(C)C)cc1Br` reads 3.55 µM (active); that for `COc1ccc(-n2ccnc2SCC(=O)Nc2ccccc2)cc1`, 4.47 µM (active). For the compound `Cc1cc(NC(=O)COC(=O)c2ccc(S(=O)(=O)N3CCCc4ccccc43)cc2)no1`, the half-maximal activity concentration (AC50) was 4.47 µM (active). As for `CS(=O)(=O)N1CCC2(CCN(c3ccccc3)CC2)CC1`, the AC50 entry is “inactive”. Still for that read-out and setting: the value for `Cc1[nH]nc(-c2ccc(OCc3cnn(-c4ccccc4)c3)cc2O)c1Oc1ccccc1F` was 1.78 µM (active); that for `Cc1nc(NS(=O)(=O)c2ccc(Br)cc2)c2c3c(sc2n1)CCC3` was 3.55 µM (active); that for `Cn1cc(-c2nc3cncnc3n(Cc3ccccc3Cl)c2=O)c2ccccc21` was “inactive”.

In the case of `Cc1ccc(Nc2nc(-c3sc(NC(=O)c4ccc([N+](=O)[O-])cc4)nc3C)cs2)cc1`, the AC50 was 1.26 µM (active). As for `S=C(S)NCCN1CCNCC1`, the activity, negative = inhibition is -11.3% [at 11.4 µM]. Regarding `NC(=NCc1ccc(Cl)c(Cl)c1)NC(=O)c1nc(Cl)c(N)nc1N`, the AC50 result is “inactive”. In the case of `Cc1ccccc1NC1=C(C(=O)c2ccccc2)N(C)S(=O)(=O)c2ccccc21`, the AC50 was 8.91 µM (active). With `COc1cccc(Nc2ncc3nc(CCc4ccccc4)c(=O)n(CCC#N)c3n2)c1`, the AC50 result is “inactive”. Regarding `CC(C)=CCC/C(C)=C/CO/N=C1/C[C@@H](O)[C@@H](O)[C@@H]2[C@H]3C(=O)N(c4ccc(F)cc4F)C(=O)[C@@H]3CC[C@@H]12`, the activity, negative = inhibition was -9.14% [at 11.4 µM].

`FC(F)(F)c1ccccc1-c1ccc2ncnc(NCc3cccs3)c2c1`: the half-maximal activity concentration (AC50) is 3.16 µM (active). Consider `CC(C)Oc1ccc(C2CC(=O)NC3=C2C(=O)CCC3)cc1` (centres undefined), for which the half-maximal activity concentration (AC50) is 22.4 µM (active). For the compound `O=C1C(=O)N(Cc2ccc(Cl)c(Cl)c2)c2ccccc21`, the AC50 result was “inactive”. Consider `CC(=O)O[C@]12CC[N@+]3(C)CCCC[C@@H]3[C-]1Nc1ccccc12`, for which the activity, negative = inhibition was 34.8% [at 11.4 µM]. Take `CCc1nc(SCC(=O)NCCc2ccccc2)c2oc3ccccc3c2n1`: the AC50 was 0.562 µM (active). As to `CCc1nn(C)c(-c2n[nH]c(=S)n2N)c1Cl`, the AC50 result was “inactive”. Still for that read-out and setting: the value for `O=C1c2ccccc2CCC12N=NCC2c1ccc(Cl)cc1` (centres undefined) was 0.562 µM (active); that for `COCCNC(=O)COc1ccc(Oc2ccccc2)cc1` was 11.2 µM (active).

Take `CCCN(CCC)C(=S)NC(=O)c1ccc(Cl)cc1Cl`: the AC50 was 2.51 µM (active). The same measure, in the same setting: the result for `CC1(C)CC(=O)C(C(C#Cc2ccccc2)C2=C(O)CC(C)(C)CC2=O)=C(O)C1` reads 4.47 µM (active); that for `Cc1noc(C)c1C(=O)N1CCC[C@@]2(CCN(C(=O)NC(C)C)C2)C1`, “inactive”. Consider `CC1CCN(CC[C@H]2CCCN2S(=O)(=O)c2cccc(O)c2)CC1`, for which the AC50 entry was “inactive”.

For the compound `O=C(c1cccc(F)c1)N1CCC2(CC1)CN(c1ccncc1)C2`, the half-maximal activity concentration (AC50) is 3.16 µM (active). As to `CC(=O)N1CCC2(CCCN(Cc3nccs3)C2)CC1`, the AC50 is 5.01 µM (active). `O=C(c1ccc(COc2ccc(F)cc2)o1)n1cccn1`: the AC50 is 3.55 µM (active). As to `COc1ccc(OC)c2[nH]c(=O)c(CCNC(=O)COc3ccccc3)cc12`, the AC50 was 14.1 µM (active). For the compound `Cn1cc(-c2nc3cnc(N4CCNCC4)nc3n(CCc3ccccc3)c2=O)c2ccccc21`, the AC50 was 2 µM (active).

`CCCCCCCCC(=O)N/N=C/c1ccccn1`: the half-maximal activity concentration (AC50) was 5.01 µM (active). On the same count and under the same terms, the value for `O=C(CCC(=O)c1cccs1)OCC(=O)N1CCN(C(=O)c2ccco2)CC1` was “inactive”.

For the compound `O=C(Nc1ccccc1)N1CC2(CCN(C(=O)c3cnccn3)CC2)C1`, the AC50 result is “inactive”. On to `Cc1cc(=Nc2ccc3c(c2)c(N)cc(C)[n+]3C)nc(N)n1C`, for which the activity, negative = inhibition is 35.5% [at 11.4 µM]. As for `Cc1cc2ccccc2c(=O)n1CC(=O)NCC(=O)N1CCCC1`, the AC50 entry is “inactive”. Take `C=CCNc1sc(C(=O)c2ccccc2)c(N)c1C#N`: the half-maximal activity concentration (AC50) is 6.31 µM (active). In the case of `CCOC(=O)c1c(C)[nH]c(C)c1C(=O)COC(=O)c1ccc(S(=O)(=O)N(CC)CC)cc1`, the AC50 is 1.12 µM (active). For `Clc1ccc(CSc2ncnc3c2ncn3[C@@H]2CCCCO2)cc1`, the activity, negative = inhibition was -40.6% [at 11.4 µM].

What is called AC50 is the midpoint of the concentration-response curve, whichever way the signal moves.
